Sampled rows, rich in hits. Any-hit rate of the full collection: about 4.1%.
rCAG binder: binds r(CAG) RNA repeats; r(CAG) RNA repeat, TO-PRO-1 dye displacement fluorescence; inhibition, % at 3 µM; 1.3% of 370,000 active; AID 651821;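 active = inhibition above the plate cutoff, the mean of all test compounds on that plate plus 3 SD, cut at about 35% in these data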;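 note: 0% = DMSO alone and 100% = 100 µM mitoxantrone as full dye displacement; higher means more dye released from RNA so lower well fluorescence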
UHRF1 MBD2 ctr: blocks human UHRF1 binding to methylated DNA | Q96T88 | 0.75% of 370,000 active | AID 687016 | UHRF1 binding to methylated oligo, TR-FRET | inhibition, % at 4.4 µM; in the data active = inhibition above about 21%;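 note: UHRF1 SRA domain binding a hemimethylated CpG hairpin DNA probe; 0% = median of test compound wells and 100% = reference inhibitor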
LEDGF integ inh: blocks HIV-1 LEDGF/p75-dependent DNA integration. inhibition, % at 3.7 µM. 0.64% of 370,000 active. TR-FRET IN-LEDGF/p75 DNA integration, Eu/Cy5. AID 743269;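 active = inhibition above the screen-wide mean plus 3 SD, cut at about 13% in these data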;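 note: signal is the Cy5 over europium emission ratio at 671 and 618 nm; 0% = plate median of compound wells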
MBD2 inh: blocks human MBD2 binding to methylated DNA; Q9UBB5; AID 686964; 0.31% of 370,000 active; inhibition, % at 4.4 µM; TR-FRET, MBD2 binding to methylated oligonucleotide; in the data active = inhibition above about 13%
PRMT1 inh: inhibitors of human PRMT1 | Q99873 | recombinant PRMT1, activity-based probe fluorescence polarization | inhibition, % at 2.79 µM | 1.3% of 370,000 active;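 active = inhibition above about 21% made by adding two undisclosed values, limit read from the data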
ABHD5-PLIN5 inh: inhibitors of human ABHD5-perilipin-5 interaction. Split G. princeps luciferase complementation, luminescence, 4 h. inhibition, % at 4 µM. 0.78% of 360,000 active. AID 602281;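 active = inhibition above the mean inhibition across every tested compound plus 3 SD, cut at about 22% in these data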;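 note: 0% = DMSO only wells and the 100% control is not disclosed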
IN multimer up: HIV-1 integrase multimerization activation, counter-screen. shares compounds with LEDGF integ inh. TR-FRET HIV-1 integrase multimerization, biochemical. activation, % at 7.7 µM. 17% of 2,000 active; in the data active = activation above about 8.9%
TRFRET interf: TR-FRET optical interference, LEDGF/p75 integration counter-screen. shares compounds with LEDGF integ inh. TR-FRET optical interference counterscreen, HIV-1 IN multimerization. inhibition, % at 7.7 µM. 2,000 tested, under 10 active. AID 1053135;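 active = inhibition above the mean over all tested compounds plus 3 SD, which no compound reached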;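 note: 0% = integrase with antibodies and DMSO and 100% = antibodies without integrase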
IN-LEDGF confirm: confirmation of HIV-1 LEDGF/p75-dependent integration inhibitors; shares compounds with LEDGF integ inh; TR-FRET LEDGF/p75-dependent HIV-1 integration, biochemical; inhibition, % at 3.7 µM; 36% of 2,000 active; in the data active = inhibition above about 14%
Starred values were filed as active, the others as inactive; / = no result given.

SMILES	rCAG binder	UHRF1 MBD2 ctr	LEDGF integ inh	MBD2 inh	PRMT1 inh	ABHD5-PLIN5 inh	IN multimer up	TRFRET interf	IN-LEDGF confirm
COc1ccc(OCc2nn3c(-c4ccccc4)nnc3s2)cc1	1	1	1	6	-1	/	/	/	/
CC(C)(C)C(=O)OCOP(=O)(COCCn1cnc2c(N)ncnc21)OCOC(=O)C(C)(C)C	-2	0	0	2	-5	/	/	/	/
CC(C)CCOP(=O)(c1ccc(N(C)C)cc1)C(O)c1ccccc1F (centres undefined)	-9	-1	21*	4	-5	1	-2	8	-3
CC(C)CNS(=O)(=O)CC1NCc2cc3c(cc21)OCO3 (centres undefined)	3	1	1	1	5	/	/	/	/
CCC(=O)OCCCN1CCC2(CCCCC2)C1=O	/	1	2	-7	-4	/	/	/	/
O=c1cc(-c2ccc(O)c(O)c2)oc2c(C3O[C@H](CO)[C@@H](O)[C@H](O)[C@H]3O)c(O)cc(O)c12 (some centres undefined)	4	-6	68*	0	4	-2	81*	-410	90*
CC1=NN(c2ccccc2)C(=O)/C1=C\N(O)c1ccccc1	-2	-8	2	-1	2	-12	/	/	/
Cc1ccc(S(=O)(=O)NC[C@@H]2C[C@H](c3ccccc3)ON2S(=O)(=O)c2ccc(C)cc2)cc1	/	1	-2	-4	1	/	/	/	/
CCOC(=O)[C@@]12CCC3=C1N(CCC3)C(=O)[C@H](CC(=O)N1CCCCC1)C2	2	2	-2	0	0	/	/	/	/
Cc1ccc(C(=O)Nc2c(-c3ccc(Cl)cc3)[nH][nH]c2=O)cc1	10	4	14*	2	2	-17	4	-12	1
CC(=O)c1sc(NCc2ccccc2)nc1C	2	-1	29*	-7	3	-1	-1	5	3
C=CCN(CC#CC(=C)C)CC1CC1	0	0	-1	-6	1	/	/	/	/
OC[C@H]1O[C@@H](c2nc(-c3ccc(CN4CCOCC4)cc3)no2)[C@H](O)[C@@H](O)[C@H]1O	0	0	16*	0	-5	1	-1	4	-1
CC(C)C[C@@H]1COc2cc(Br)ccc2S(=O)(=O)N1Cc1cn(Cc2ccc(Br)cc2)nn1	1	2	5	-4	-1	/	/	/	/
O=C(c1ccccc1)n1ccc2ccc(-c3ccc4ccn(Cc5ccccc5)c4c3)cc21	15	-5	-1	-7	-5	/	/	/	/
CCCn1c2ccccc2c2nnc(SCCN3CCOCC3)nc21	-4	-7	20*	-9	24*	2	-2	8	5
COc1ccccc1CNC(=O)CSc1nc2c(oc3ccccc32)c(=O)n1CC1CCCO1 (centres undefined)	1	2	3	3	-3	-1	/	/	/
O=C(OC1CC2CC1[C@H]1CCCCN1C2=O)N1CCC(c2ccccc2)CC1 (some centres undefined)	4	4	23*	1	4	3	0	0	1
CCC(C(=O)Nc1ccccn1)c1ccccc1 (centres undefined)	-2	-1	14*	7	2	3	0	-1	13
Cn1c(N)c(S(=O)(=O)N2CCN(c3ccccc3)CC2)c(=O)n(C)c1=O	1	3	15*	5	1	8	0	0	-3
COC(=O)C1=C(C)N(Cc2cccc(C(F)(F)F)c2)C(=NCc2cc(OC)c(OC)c(OC)c2)NC1c1cccc(C(F)(F)F)c1 (centres undefined)	2	-3	4	-3	-4	/	/	/	/
CCN(CC)C(=O)[C@H]1C[C@H](CC(=O)NCc2ccco2)C(=O)N2CCc3c([nH]c4cc(-c5ccco5)ccc34)[C@]12C	6	-1	17*	-3	8	4	0	-1	-2
CCN1CCN(c2cc(C)c3cc(NC(=S)N4CCOCC4)ccc3n2)CC1	6	-1	21*	6	-4	6	0	-2	-6
O=C(NCc1ccncc1)C1CCCN(S(=O)(=O)c2cc(Cl)ccc2Cl)C1 (centres undefined)	2	0	1	3	0	-8	/	/	/
COc1ccc(Nc2ncc(C(=O)N3CCN(c4ccc(F)cc4)CC3)c3ccccc23)cc1	0	2	14*	-2	-2	11	-1	3	-5
SMILES	rCAG binder	UHRF1 MBD2 ctr	LEDGF integ inh	MBD2 inh	PRMT1 inh	ABHD5-PLIN5 inh	IN multimer up	TRFRET interf	IN-LEDGF confirm
COc1ccc(Cn2c(NC(=O)c3ccccc3)nc(Cc3ccccc3)c2Cc2ccccc2)cc1	6	-3	14*	-1	-12	/	0	2	14*
COC(=O)c1cc2c(c3c4cc(C)ccc4n(S(=O)(=O)c4ccc(C)cc4)c13)C(=O)N(Cc1ccc(C(F)(F)F)cc1)C2	17	0	3	-7	-2	/	/	/	/
COc1ccccc1CNC(=O)NNC(=O)CCn1nc(C)c([N+](=O)[O-])c1C	1	-1	3	-1	0	/	/	/	/
CC(=O)Nc1ccc(N/C=C2/CCCC2=O)cc1	-2	1	-4	5	8	-3	/	/	/
OCCCN1CCC2(CCC(c3ccccc3)CC2)C1 (centres undefined)	4	20	1	4	-4	/	/	/	/
COc1cc(C2C(C#N)=C(N)Oc3cc(C)oc(=O)c32)cc2c1OCO2 (centres undefined)	30	42*	20*	9	5	0	3	-14	14*
Cc1c(CNCC(C)c2ccccc2)c(C(=O)O)c(C)n1Cc1ccccc1 (centres undefined)	-2	1	4	3	-2	-1	/	/	/
Nc1cc(S(=O)(=O)N2CCCCC2)ccc1Oc1ccc(Cl)cc1	-3	-1	40*	-2	-3	-3	0	0	-3
COc1ccc(Cl)cc1NC(=O)NNC(=O)C(=O)Nc1ccc(F)cc1	4	-2	65*	0	-4	18	0	2	4
CC(C)(C)c1cc(Cl)ccc1OCCn1ccnc1	-6	0	4	6	2	-1	/	/	/
COCCN1C(=O)N[C@@H](c2cccc(F)c2)C(C(=O)OC)=C1C	1	-3	29*	-2	2	4	1	-7	-5
Nc1cc(S(=O)(=O)N2CCOCC2)ccc1N1CCCCC1	4	-7	-2	2	17	-11	/	/	/
Cc1cc(N2CCN(CC(C)(C)O)C[C@H]2C)ccc1N1CCN(Cc2ccccc2)[C@@H](C)C1	5	6	1	0	-2	/	/	/	/
COc1ccc(C(=O)NCC(=O)Nc2ccc(-c3ccccc3)cc2)cc1	4	-1	18*	-2	-1	-6	11*	-56	-2
